Test results published in PubChem BioAssay (NCI).
The panel holds about 79,000 compounds, 15% with a hit somewhere; the sample as a whole holds those more often. Activity calls are given as the source filed them. Rule as the data show it: active = growth inhibition above about 70%; inactive = the rest.

Experiment: NCI Yeast Anticancer Drug Screen. Data for the sgs1 mgt1 strain (AID 161);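 also: 0% = growth of cultures given vehicle only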
Conditions: S. cerevisiae sgs1 mgt1 strain, at 50.0 µM (retest, dose inferred, filed as 5.0), stronger effect = higher value
How it was run: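 Percent growth inhibition was derived by comparing compound-exposed mutant yeast with vehicle-exposed cultures. The strain carries alterations in DNA damage repair.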
With `Oc1ccccc1N=CC1CCCCC1` the growth inhibition was -23% (inactive).
For `CC(O[Si](c1ccccc1)(c1ccccc1)C(C)(C)C)[C@H](NC(=O)OC(C)(C)C)C(=O)O[Si](c1ccccc1)(c1ccccc1)C(C)(C)C` (some centres not stated), the growth inhibition was 100% (active).
For `Cn1c(=O)c2c3oc(=O)cc(O)c3c(=O)n3c4ccccc4n(c1=O)c23`, the growth inhibition was 86% (active).
For `CCCCCCCCCCCCCCC(O)C(=O)O` (configuration not stated), the growth inhibition was -33% (inactive).
With `O=[N+]([O-])c1cc(I)cc(/C=N/NS(=O)(=O)c2ccc(F)cc2)c1O` the growth inhibition was 47% (inactive).
For `CCC/C=C1/OC(=O)C2=C[C@H]3CC[C@]21[C@]1(OC(=O)C2=C1CCC=C2)[C@H]3CCC`, the growth inhibition was 96% (active).
In the case of `C=C(CC)C[C@@H]1C[C@]2(C(=O)OC)c3[nH]c4ccccc4c3CCN2C1=O`, the growth inhibition is reported as 98% (active).
In the case of `Cc1ccc(N2C(=O)C(Cl)=C(Cl)C2=O)cc1`, the growth inhibition is reported as 100% (active).
With `COc1cc2c(cc1O)CCCCC2` the growth inhibition was 8% (inactive).
In the case of `CC(C)Cc1cc(O)cc2ccccc12`, the growth inhibition is reported as 98% (active).
With `CCN(CC)Cc1cc(Nc2c3ccccc3nc3c4ccccc4n(C)c23)ccc1O` the growth inhibition was 9% (inactive).
For `CC(=O)Nc1ccc(-c2csc(Nc3ccnc4cc(Cl)ccc34)n2)cc1`, the growth inhibition was 69% (inactive).
For `NNc1ccccc1F`, the growth inhibition was 92% (active).
For `O=C(O)C1(Cc2ccc3c(c2)CCC3)Cc2ccccc2C1=O` (configuration not stated), the growth inhibition was 3% (inactive).
With `c1cc2cc(Cc3ccc4[nH]ccc4c3)ccc2[nH]1` the growth inhibition was 19% (inactive).
In the case of `COc1cc(C(c2cc3c(cc2O)OCO3)N2CCOCC2)ccc1O` (configuration not stated), the growth inhibition is reported as 27% (inactive).
For `Cc1c(N)nc(C2CC(=O)N2CC(N)C(N)=O)nc1C(=O)NC(C(=O)NC(C)C(O)C(C)C(=O)NC(C(=O)NCCc1nc(-c2nc(C(=O)NCCNCC(C)O)cs2)cs1)C(C)O)C(OC1OC(CO)C(O)C(O)C1OC1OC(CO)C(O)C(OC(N)=O)C1O)c1cnc[nH]1` (configuration not stated), the growth inhibition was 98% (active).
